Bioassay records (PubChem)
Rows were chosen to be rich in hits. Some 19% of all compounds tested hit in one or more screens of this group.
IL1B secr inh = inflammasome signaling inhibition, IL-1 beta readout | activity change, % at 57.5 µM | 360,000 compounds, 4.7% hits | AID 743279 | THP-1 LPS/ATP IL-1B secretion, AlphaLISA, 16 h; hits give low values; in the data active = activity change below about -50%; inconclusive = mostly about -30% to -49%
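THP-1 cells pretreated 1 hr with compounds (up to 57.5 uM final), then stimulated with LPS (250 ng/mL final) plus ATP (1.25 mM final); secreted IL-1B measured by AlphaLISA after 16 hr, decreased signal indicating inhibition.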
ELG1 DNA repair = ELG1-dependent DNA repair inhibition; HEK293T ELG1-luciferase reporter, luminescence, 16 h; DNA damage induced by 5-fluorouridine; Potency, µM (titrated, usually from 46.1 µM), without a hit: at the top dose activity change, negative = inhibition, hits mostly inhibitors; 330,000 compounds, 2.3% hits; also: potency is read from the fitted curve at half-maximal effect; nearly all actives have a fitted effect of over 55% in size
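HEK293T cells expressing luciferase-tagged ELG1 (2,000/well) received 5-Fluorouridine plus compound or DMSO for 16 hr at 37 °C. Luciferase was read by ONE-Glo luminescence after 30 min at room temperature.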
DT40 TDP1 CPT = growth inhibition of DT40 Tdp1-/-;hTDP1 cells with camptothecin (screen for TDP1 inhibitors). chicken DT40 Tdp1-/-;hTDP1 cells + 20 nM CPT, ATP luminescence, 48 h. Potency, µM (titrated, usually from 46.2 µM), without a hit: top-dose activity change, negative = growth inhibition, most hits filed as inhibitors. 420,000 compounds, 12% hits. AID 686979; also: potency is read from the fitted curve at half-maximal effect; nearly all actives have a fitted effect of over 55% in size
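Chicken DT40 Tdp1-/- cells complemented with human TDP1, 400 cells/well, exposed to compounds plus 20 nM camptothecin for at least 48 h at 37 C; viability read as ATP content by CellTiter-Glo luminescence.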
HT1080 IDH1KD tx = toxicity to HT-1080 IDH1 knockdown cells (counter line); HT-1080 IDH1 knockdown viability, ATP luminescence, 48 h; Potency, µM (titrated, usually from 46.1 µM), without a hit: at the highest dose activity, negative = toxicity, usual class: cytotoxic; 360,000 compounds, 2% hits; AID 686971;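 also: potency is read from the fitted curve at half-maximal effect; 0% = DMSO wells and -100% = cell-free medium wells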
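After a 2 h attachment period, IDH1KD HT-1080 cells took pin-transferred compound for 48 h at 37 °C; ATP-based luminescence after 10 min room-temperature reagent incubation reported viability.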
DT40 TDP1 no CPT = qHTS for Inhibitors of human tyrosyl-DNA phosphodiesterase 1 (TDP1): qHTS in cells in absence of CPT | DT40 Tdp1-/- hTDP1 cells, no CPT, ATP luminescence, 48 h | Potency, µM (titrated, usually from 46.2 µM), without a hit: at the top dose activity change, negative = growth inhibition, actives largely listed as inhibitors | 420,000 compounds, 15% hits | AID 686978, 2013; also: potency is read from the fitted curve at half-maximal effect; nearly all actives have a fitted effect of over 55% in size
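Chicken DT40 Tdp1-/- cells stably complemented with human TDP1 were seeded at 400 cells/well with DMSO in place of 20 nM camptothecin. After compound pinning, cells grew at least 48 hr at 37 °C; viability read by CellTiter-Glo luminescence.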
HT1080-NT tox = kills 2HG-producing HT-1080-NT fibrosarcoma cells | HT-1080-NT fibrosarcoma viability, CellTiter-Glo ATP luminescence, 48 h | Potency, µM (doses to about 46.1 µM), for the others: top-dose activity, negative = less viability, hits mostly cytotoxic | 360,000 compounds, 1.6% hits;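 also: NT is the 2HG producing partner of a matched IDH1 knockdown line; potency is read from the fitted curve at half-maximal effect; 0% = DMSO-treated cells and -100% = media-only wells without cells; nearly all actives have a fitted effect of over 55% in size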
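HT-1080-NT; 750 cells/well; 5% FBS RPMI; 48 h compound, 37 degrees C; CellTiter-Glo luminescence; curve fitting and curve-class assignment.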
Numbers without * were called inactive; ? = inconclusive; nt = no result given; [ ] = another dose, or the depositor's remark. Unless noted, calls follow the shape of the dose curve; as a rule, active = well fitted curve in the direction sought with a large enough effect; inconclusive = small, poorly fitted or top-dose-only effect, or another doubt; inactive = no such curve, though single readings can be large; an effect the other way counts as inactive or inconclusive. Unless noted, % is scaled to controls: 0 for no effect and ±100 for the full control effect.

SMILES	IL1B secr inh	ELG1 DNA repair	DT40 TDP1 CPT	HT1080 IDH1KD tx	DT40 TDP1 no CPT	HT1080-NT tox
COc1cc(NC(=O)CN2c3ccccc3CC2C)cc(OC)c1OC (centres undefined)	5	16µM*	?	-14%	?	-5%
COc1ccc(-c2cc(-c3ccccc3)c(C#N)c(=S)[nH]2)cc1	12	1%	2%	2%	-13%	-1%
Nc1cc(S(=O)(=O)N2CCCCC2)ccc1Oc1ccccc1	4	?	?	?	10µM*	-2%
CSc1cccc(NS(=O)(=O)c2ccc3c(c2)CCN3C(C)=O)c1	-12	?	9.2µM*	-26%	3.7µM*	-23%
Cc1cccc(N2CC(C(=O)Nc3ccc(S(=O)(=O)Nc4nccs4)cc3)CC2=O)c1C (centres undefined)	2	17%	8%	17%	-7%	18%
CCOC(=O)c1c(-c2ccc(OC)cc2)csc1/N=C/C1C(=O)CCCC1=O	-18	-2%	-22%	18µM*	?	?
COc1ccc(NC(=O)NCCN2CCN(c3cccc(Cl)c3)CC2)cc1	-15	-6%	-27%	-14%	?	-15%
COc1cc(-c2cc(C(=O)Nc3nc4ccccc4s3)c3ccccc3n2)cc(OC)c1OC	-12	5.2µM*	7.3µM*	-15%	6.5µM*	-12%
CN(CC(=O)Nc1cccc(F)c1)C(=O)c1cc(S(=O)(=O)N2CCN(c3ccccc3)CC2)ccc1Cl	-27	?	16µM*	-14%	13µM*	2%[9.24 µM]
CCn1c(=O)c(C(=O)NNC(=O)c2ccccc2F)c(O)c2ccccc21	5	5%	?	-25%	18µM*	?
COc1cccc(-c2cc(C(F)(F)F)n3nc(-c4ccc(C)cc4)cc3n2)c1	nt	nt	-22%	nt	-15%	nt
O=C(NCCC1CCCCN1S(=O)(=O)c1cccs1)C(=O)Nc1cccc(F)c1 (centres undefined)	8	-19%	23µM*	-11%	15µM*	2%
O=C(Nc1c(O)c2ccccc2oc1=O)c1cccc(F)c1	nt	nt	8%	nt	7%	nt
COc1cccc(O)c1CN1CCC(C(=O)Nc2ccc(Oc3cccnc3)cc2)CC1	5	-1%	21µM*	-29%	13µM*	-15%
CC(C)OCCCn1c(SCC(=O)Nc2ccc(F)cc2)nc2c(sc3ccccc32)c1=O	nt	nt	-26%	nt	-13%	nt
CCN(CC)CCOc1ccccc1C(C)=O	-28	1%	9%	11%	-2%	1%
CCN1CCN(c2ncnc3c2sc2nc(N4CCOCC4)c4c(c23)CCC4)CC1	45	-8%	?	13%	?	6%
COc1ccc(/C=C2\Cc3ccccc3C2=O)cc1OC	-1	?	-19%	5%	?	3%
Cc1cc(C)n2nc(SCC(=O)NC(=O)c3ccccc3Cl)nc2n1	-6	?	1%	0%	3%	0%
CC(=O)Oc1ccccc1C1=NN(C(=O)/C=C/c2ccccc2)C(c2ccccc2)C1 (centres undefined)	-15	-15%	?	-29%	18µM*	-28%
Cc1ccc(Cl)cc1N1CCN(C(=O)c2ccc(CS(=O)(=O)c3ccccc3C)o2)CC1	nt	nt	?	nt	18µM*	nt
CCC(C)Nc1c2c(nc3c(-c4ccccc4)c(C)nn13)CCC2 (centres undefined)	?	-30%	?	?	?	-19%
CCCc1nc(SCC(=O)Nc2nccs2)c2ccccc2n1	-2	-11%	4%	1%	?	1%
CC(=O)Nc1cccc(Nc2cc(C)nn2C)c1	14	nt	-4%	19%	12%	25%
O=C(NCCc1ccccc1)c1ccc(Cl)c(S(=O)(=O)N2CCCC2)c1	12	-10%	?	-1%	?	-2%
SMILES	IL1B secr inh	ELG1 DNA repair	DT40 TDP1 CPT	HT1080 IDH1KD tx	DT40 TDP1 no CPT	HT1080-NT tox
CCOc1ccc(C(=O)NNC(=O)C2CC(=O)N(c3ccc(C)cc3)C2)cc1 (centres undefined)	-14	0%	-11%	-2%	-4%	-3%
CC(C)CNC(=S)NC(=O)c1ccc(F)cc1	1	?	18µM*	-21%	?	-4%
COc1ccccc1N1CCN(C(=O)c2cc(C)oc2C)CC1	3	-5%	-14%	-5%	?	2%
COC(=O)C1(C(=O)OC)C[C@H](/C=C/c2ccccc2)N(Cc2ccccc2OC)[C@@H]1c1ccccc1	0	nt	?	-7%	15µM*	-7%
COc1ccc(C(=O)NCCn2cc(SCC(=O)Nc3ccc4c(c3)OCCO4)c3ccccc32)cc1OC	nt	nt	15µM*	nt	21µM*	nt
Cc1cccc(S(=O)(=O)c2cn(C)c3cc(N4CCN(c5ccc(F)cc5)CC4)c(F)cc3c2=O)c1	nt	nt	-6%	nt	-26%	nt
Cc1ccccc1NC(=O)CSc1nc(N)c2c3c(sc2n1)CSC(C)(C)C3	13	?	23µM*	?	?	?
CC(C)C(=O)Nc1nc(-c2ccc([N+](=O)[O-])cc2)cs1	-16	?	9.2µM*	-14%	4.6µM*	-19%
CCOc1ccc(NC(=O)CN(C)C(=O)/C=C/c2ccc(S(=O)(=O)N3CCCCCC3)cc2)cc1OCC	-15	-3%	?	0%	?	3%
Cc1cccc(C2NS(=O)(=O)N=C2N)c1 (centres undefined)	-24	15%	-6%	-4%	1%	-6%
COc1ccc(-c2c(C3=CCCCC3)oc3ccc(-c4ccc5c(c4)OCO5)cc23)cn1	-12	nt	?	5%	15µM*	9%
CC[C@]12c3[nH]c4cc(CCC(=O)N(C)C)ccc4c3CCN1C(=O)[C@@H](CC(=O)NCc1cccc(C(F)(F)F)c1)C[C@@H]2C(=O)N1CCN(C(=O)C2CC2)CC1	-16	-9%	-20%	-5%	?	-6%
O=C(CSc1nnc(COc2ccc(Br)cc2)o1)NC1CCCCC1	11	2%	6%	0%	-3%	-1%
CN(C)c1ccc(C(=O)/C=C/c2ccccc2)cc1	-102*	?	21µM*	?	?	-3%
